Three compounds from PubChem BioAssay (EPA / NIEHS) can be followed below.

The nature of experiment [1]: ATG_CRE_CIS: Attagene CIS-FACTORIAL HepG2 Assay for human cAMP Responsive Element (CRE) binding protein 3 (AID 2282926). The settings on record: HepG2 CRE cis-reporter, Attagene multiplexed mRNA; actives raise or lower the signal. Summed up: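 Endogenous transcription factor activity read via CRE-regulated reporter transcripts in transfected HepG2 cells. After 24 h exposure, RNA was reverse-transcribed, amplified, fluorescently labelled and sized by capillary electrophoresis; gain or loss fitted against DMSO.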

For experiment [2], the target named is CCAAT/enhancer-binding protein beta (Homo sapiens) (UniProt P17676). Briefly: ATG_C_EBP_CIS: Attagene CIS-FACTORIAL HepG2 Assay for human CCAAT/Enhancer Binding Protein (C/EBP) beta (AID 2282927). To be noted: HepG2 Attagene cis-factorial transcription factor reporter; actives raise or lower the signal. Summed up: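 HepG2 transiently transfected with multiplexed reporter units under cis-regulatory promoters reporting endogenous C/EBPb activity. After 24 h exposure, reporter mRNA assayed by RT-PCR, fluorescent labelling, HpaI digestion and capillary electrophoresis; bidirectional fitting versus DMSO.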
Chain of CCAAT/enhancer-binding protein beta (Homo sapiens) (P17676 whole entry, looked up): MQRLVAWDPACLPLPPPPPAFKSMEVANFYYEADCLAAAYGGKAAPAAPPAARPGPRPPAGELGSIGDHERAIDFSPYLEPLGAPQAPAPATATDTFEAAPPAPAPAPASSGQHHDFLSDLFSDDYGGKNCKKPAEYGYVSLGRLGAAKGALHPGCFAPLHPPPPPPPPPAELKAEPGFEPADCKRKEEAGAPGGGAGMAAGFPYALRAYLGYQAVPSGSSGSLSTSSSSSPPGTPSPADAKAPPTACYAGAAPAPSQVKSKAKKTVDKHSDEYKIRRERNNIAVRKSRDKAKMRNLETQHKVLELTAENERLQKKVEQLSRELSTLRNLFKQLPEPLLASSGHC

Experiment [3] is described as follows: ATG_CMV_CIS: Attagene CIS-FACTORIAL HepG2 Assay for human CMV (Internal Marker) (AID 2282928).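 Further: endpoint acts as a background internal control marker rather than a target.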 To be noted: HepG2 CMV promoter reporter, transcription factor profiling; actives raise or lower the signal. Summed up: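 Readout: fluorescent reporter cDNA fragments separated by capillary electrophoresis after RT-PCR and HpaI cut. Cells: HepG2 carrying transfected cis-promoter reporter constructs, dosed 24 h. Endpoint serves as background internal-marker control, fit bidirectionally versus DMSO.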

A short description of experiment [4]: ATG_DR4_LXR_CIS: Attagene CIS-FACTORIAL HepG2 Assay for human Liver X Receptor (LXR), DR4 submotif (AID 2282929). To be noted: HepG2 Attagene DR4 cis-reporter, mRNA transcription; actives raise or lower the signal. Summed up:
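HepG2, transient MRTU transfection, cis-element (DR4) promoter; 24 h compound exposure; total RNA → oligo(dT) RT → PCR → 6-FAM primer extension → HpaI cut → CE. Gain/loss vs DMSO, bidirectional fit.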

In experiment [5] the target is Aryl hydrocarbon receptor (Homo sapiens) (UniProt P35869). Briefly: ATG_Ahr_CIS: Attagene CIS-FACTORIAL HepG2 Assay for human Aryl Hydrocarbon Receptor (Ahr) (AID 2282930). To be noted: HepG2 AhR cis-factorial reporter transcription; actives raise or lower the signal. The procedure, abridged:
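HepG2 cells transiently transfected with cis-element-driven multiplexed reporter units; endogenous AhR activity read as reporter mRNA 24 h after dosing, via RT-PCR, 6-FAM labelling, HpaI digestion and capillary electrophoresis. Bidirectional fit relative to DMSO.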

Experiment [6] is described as follows: ATG_AP_1_CIS: Attagene CIS-FACTORIAL HepG2 Assay for human Activator Protein 1 (AP-1) (AID 2282931). To be noted: HepG2 Attagene cis-factorial AP-1 reporter mRNA; actives raise or lower the signal. The procedure, abridged: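 Transient MRTU transfection of HepG2 → 24 h chemical treatment → RNA isolation, RT-PCR, 6-FAM labelling, HpaI digest → capillary electrophoresis. Fit: bidirectional, DMSO negative control.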

Experiment [7] in a line: ATG_AP_2_CIS: Attagene CIS-FACTORIAL HepG2 Assay for human Activator Protein 2 (AP-2) (AID 2282932). To be noted: HepG2 AP-2 cis-reporter, Attagene transcription factor profiling; actives raise or lower the signal. Summed up: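 Read-out: fluorescent reporter mRNA via RT-PCR and capillary electrophoresis, 24 h post-dose in transiently transfected HepG2. Endogenous factors drive cis-promoter reporters; gain or loss of signal fitted bidirectionally against DMSO.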

Experiment [8] is described as follows: ATG_BRE_CIS: Attagene CIS-FACTORIAL HepG2 Assay for human Bone Morphogenetic Protein (BMP) Response Element (BRE) (AID 2282933). The settings on record: HepG2 BMP response element reporter, Attagene transcription factor profiling; actives raise or lower the signal. The procedure, abridged: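 A HepG2 multiplex reporter system measured inducible reporter mRNA 24 h post-dosing. Detection: RT-PCR, 6-FAM primer extension, HpaI digestion, capillary electrophoresis. Activity fitted bidirectionally relative to DMSO.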

Experiment [9] concerns the target Transcription factor E2F1 (Homo sapiens) (UniProt Q01094). In words: ATG_E2F_CIS: Attagene CIS-FACTORIAL HepG2 Assay for human E2F Transcription Factor 1 (AID 2282935). To be noted: HepG2 Attagene cis-reporter, E2F reporter RNA transcripts; actives raise or lower the signal. Summed up: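 Transient MRTU transfection of HepG2; 24 h compound exposure; RNA → oligo(dT) RT → PCR → FAM label → HpaI cut → CE fluorescence. Gain/loss of signal fit against DMSO.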

The nature of experiment [10]: ATG_E_Box_CIS: Attagene CIS-FACTORIAL HepG2 Assay for human Enhancer Box (E-box) (AID 2282936). The settings on record: HepG2 E-box cis-reporter transcription, actives raise or lower the signal. The procedure, abridged: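 Transiently transfected HepG2, endogenous TF-driven reporters, 24 h dosing. Readout: RT-PCR plus capillary electrophoresis of fluorescent reporter fragments. Gain or loss of signal fitted bidirectionally against DMSO baseline.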

The nature of experiment [11]: ATG_M_61_CIS: Attagene CIS-FACTORIAL HepG2 Assay for M61 Transcription Factor (Internal Marker) (AID 2282937). To be noted: HepG2 Attagene CIS-FACTORIAL M61 internal marker reporter; actives raise or lower the signal. The procedure, abridged: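 Human liver HepG2, transient MRTU transfection (cis promoter elements), 24 h compound. Total RNA → oligo(dT) RT → PCR → FAM label → HpaI → CE. Internal background marker; bidirectional fitting, DMSO = baseline.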

Experiment [12] can be described thus: ATG_EGR_CIS: Attagene CIS-FACTORIAL HepG2 Assay for human Early Growth Response 1 (EGR1) (AID 2282938). To be noted: HepG2 Attagene CIS-FACTORIAL EGR reporter mRNA; actives raise or lower the signal. Summed up:
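Transient transfection of human HepG2 with multiple cis-regulated reporter units, chemical exposure 24 h, total RNA isolated. Reverse transcription, PCR, fluorescent labelling and capillary electrophoresis quantify reporter transcripts; activity fitted bidirectionally against DMSO.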

Experiment [13] can be described thus: ATG_M_19_CIS: Attagene CIS-FACTORIAL HepG2 Assay for M19 Transcription Factor (Internal Marker) (AID 2282939). The settings on record: HepG2 Attagene CIS-FACTORIAL M19 internal marker reporter; actives raise or lower the signal. Summed up:
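Chemical-treated HepG2 (24 h) with MRTU constructs; reporter transcripts detected by fluorescent RT-PCR fragment analysis on capillary electrophoresis. Internal background marker, DMSO as baseline.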

A short description of experiment [14]: ATG_ERE_CIS: Attagene CIS-FACTORIAL HepG2 Assay for Estrogen Response Element (ERE) (AID 2282940). To be noted: HepG2 ERE cis-reporter, Attagene RNA transcript; actives raise or lower the signal. The procedure, abridged: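 Human liver cells (HepG2) bearing transiently transfected, promoter-regulated reporter units were exposed 24 h. Reporter mRNA induction was detected by capillary electrophoresis of labelled RT-PCR products and fitted bidirectionally to DMSO.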

Experiment [15] in a line: ATG_Ets_CIS: Attagene CIS-FACTORIAL HepG2 Assay for human Erythroblast Transformation Specific (ETS) (AID 2282941). To be noted: HepG2 ETS cis-reporter transcription, actives raise or lower the signal. The procedure, abridged: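 RT-PCR/capillary electrophoresis fluorescence read-out of reporter mRNA; HepG2 transient multi-reporter transfection; 24 h compound exposure; gain or loss of signal fitted bidirectionally relative to DMSO.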

The target of experiment [16] is Hepatocyte nuclear factor 3-beta (Homo sapiens) (UniProt Q9Y261). In words: ATG_FoxA2_CIS: Attagene CIS-FACTORIAL HepG2 Assay for human Forkhead box A2 (FOXA2) (AID 2282942). The settings on record: HepG2 cis-reporter transcription factor activity, 24 h; actives raise or lower the signal. The procedure, abridged: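 Transient MRTU transfection of HepG2 liver cells; 24 h treatment; total RNA → oligo(dT) RT → PCR → FAM primer extension → HpaI cut → CE. Bidirectional fit vs DMSO.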
Chain of Hepatocyte nuclear factor 3-beta (Homo sapiens) (Q9Y261 whole entry, looked up): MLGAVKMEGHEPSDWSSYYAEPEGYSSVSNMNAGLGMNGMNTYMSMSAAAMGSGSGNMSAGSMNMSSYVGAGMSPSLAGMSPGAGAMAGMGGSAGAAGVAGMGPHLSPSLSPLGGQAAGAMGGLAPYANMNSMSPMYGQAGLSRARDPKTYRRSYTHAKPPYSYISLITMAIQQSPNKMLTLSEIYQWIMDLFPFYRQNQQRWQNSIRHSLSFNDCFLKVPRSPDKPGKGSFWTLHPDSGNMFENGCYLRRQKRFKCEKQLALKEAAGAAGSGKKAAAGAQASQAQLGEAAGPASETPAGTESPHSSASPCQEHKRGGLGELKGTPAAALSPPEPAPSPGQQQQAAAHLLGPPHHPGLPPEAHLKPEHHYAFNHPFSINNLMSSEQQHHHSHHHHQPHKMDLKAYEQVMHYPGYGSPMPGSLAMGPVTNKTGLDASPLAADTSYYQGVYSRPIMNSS

Experiment [17] in a line: ATG_FoxO_CIS: Attagene CIS-FACTORIAL HepG2 Assay for human Forkhead box O (FoxO) (AID 2282943). To be noted: HepG2 Attagene cis-reporter, FoxO element, mRNA; actives raise or lower the signal. Summed up: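 HepG2 cells transiently transfected with cis-element-driven reporter units report endogenous FoxO activity. After 24 h chemical exposure, reporter mRNA quantified by RT-PCR, fluorescent labeling, HpaI digestion and capillary electrophoresis; bidirectional fit versus DMSO.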

Experiment [18] in a line: ATG_GATA_CIS: Attagene CIS-FACTORIAL HepG2 Assay for human GATA Binding Protein (AID 2282944). The settings on record: HepG2 GATA cis-element reporter, Attagene multiplex mRNA; actives raise or lower the signal. The procedure, abridged: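 Transfected cis-reporter HepG2 cells were treated with chemicals for 24 hours. Total RNA was then converted to cDNA, amplified with reporter-specific primers and analysed by fluorescent capillary electrophoresis, using DMSO-treated wells as baseline.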

The nature of experiment [19]: ATG_GLI_CIS: Attagene CIS-FACTORIAL HepG2 Assay for human Zinc Finger Protein GLI1 (AID 2282945). To be noted: HepG2, Attagene cis-factorial reporter mRNA, GLI element; actives raise or lower the signal. The procedure, abridged:
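Transiently transfected HepG2 cells report endogenous transcription factor activity via cis-element-driven reporter units. After 24 h compound exposure, reporter mRNA was measured by RT-PCR with capillary electrophoresis; bidirectional fitting against DMSO baseline.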

For experiment [20], the target named is Retinoic acid receptor alpha (Homo sapiens) (UniProt P10276). Briefly: ATG_DR5_RAR_CIS: Attagene CIS-FACTORIAL HepG2 Assay for human Retinoic Acid Receptor Alpha (RARE), DR5 submotif (AID 2282934). The settings on record: HepG2 Attagene cis-factorial RARE DR5 reporter, mRNA; actives raise or lower the signal. The procedure, abridged:
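HepG2 cells transiently transfected with multiplexed reporter units; DR5 cis-element drives reporter through endogenous transcription factors. After 24 h dosing, reporter mRNA quantified by RT-PCR, fluorescent labeling, HpaI digestion and capillary electrophoresis; bidirectional fitting versus DMSO.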

The source made the active and inactive calls. How the source made its calls: active means hit-call score of the fitted dose curve at least 0.9, where 1 is the maximum; inactive means score below 0.9.

Chain of Aryl hydrocarbon receptor (Homo sapiens) (P35869 whole entry, looked up): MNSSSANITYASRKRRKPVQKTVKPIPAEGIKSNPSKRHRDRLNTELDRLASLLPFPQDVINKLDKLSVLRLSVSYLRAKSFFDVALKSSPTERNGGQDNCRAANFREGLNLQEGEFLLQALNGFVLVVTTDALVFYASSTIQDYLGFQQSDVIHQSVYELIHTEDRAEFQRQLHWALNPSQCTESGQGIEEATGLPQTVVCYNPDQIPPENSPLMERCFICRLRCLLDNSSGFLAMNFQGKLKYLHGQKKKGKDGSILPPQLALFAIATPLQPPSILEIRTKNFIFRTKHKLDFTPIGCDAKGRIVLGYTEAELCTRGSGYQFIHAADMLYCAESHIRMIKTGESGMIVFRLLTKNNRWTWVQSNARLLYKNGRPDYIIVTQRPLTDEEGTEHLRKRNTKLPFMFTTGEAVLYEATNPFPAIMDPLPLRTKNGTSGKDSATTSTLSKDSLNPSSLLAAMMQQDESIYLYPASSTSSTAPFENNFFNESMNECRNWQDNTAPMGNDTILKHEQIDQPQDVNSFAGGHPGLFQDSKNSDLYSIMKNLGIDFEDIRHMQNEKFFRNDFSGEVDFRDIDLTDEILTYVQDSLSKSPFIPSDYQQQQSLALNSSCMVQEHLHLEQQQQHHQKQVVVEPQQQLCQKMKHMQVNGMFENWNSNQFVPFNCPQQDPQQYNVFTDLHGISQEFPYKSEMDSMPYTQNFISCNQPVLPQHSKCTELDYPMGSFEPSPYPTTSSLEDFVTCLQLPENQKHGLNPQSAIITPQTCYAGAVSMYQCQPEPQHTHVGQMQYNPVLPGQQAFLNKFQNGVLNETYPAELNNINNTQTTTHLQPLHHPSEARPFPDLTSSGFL
Chain of Transcription factor E2F1 (Homo sapiens) (Q01094 whole entry, looked up): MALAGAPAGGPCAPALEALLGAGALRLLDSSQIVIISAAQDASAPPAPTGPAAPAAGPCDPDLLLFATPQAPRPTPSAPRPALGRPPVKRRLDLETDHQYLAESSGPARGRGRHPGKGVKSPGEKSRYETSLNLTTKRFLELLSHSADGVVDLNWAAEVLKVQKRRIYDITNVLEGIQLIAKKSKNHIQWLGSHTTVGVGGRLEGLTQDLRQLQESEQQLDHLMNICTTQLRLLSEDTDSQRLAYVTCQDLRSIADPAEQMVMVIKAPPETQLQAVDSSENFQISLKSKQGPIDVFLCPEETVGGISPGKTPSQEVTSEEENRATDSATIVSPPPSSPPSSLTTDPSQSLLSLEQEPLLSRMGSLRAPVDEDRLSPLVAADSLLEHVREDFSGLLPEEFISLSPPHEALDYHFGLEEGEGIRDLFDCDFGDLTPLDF
Chain of Retinoic acid receptor alpha (Homo sapiens) (P10276 whole entry, looked up): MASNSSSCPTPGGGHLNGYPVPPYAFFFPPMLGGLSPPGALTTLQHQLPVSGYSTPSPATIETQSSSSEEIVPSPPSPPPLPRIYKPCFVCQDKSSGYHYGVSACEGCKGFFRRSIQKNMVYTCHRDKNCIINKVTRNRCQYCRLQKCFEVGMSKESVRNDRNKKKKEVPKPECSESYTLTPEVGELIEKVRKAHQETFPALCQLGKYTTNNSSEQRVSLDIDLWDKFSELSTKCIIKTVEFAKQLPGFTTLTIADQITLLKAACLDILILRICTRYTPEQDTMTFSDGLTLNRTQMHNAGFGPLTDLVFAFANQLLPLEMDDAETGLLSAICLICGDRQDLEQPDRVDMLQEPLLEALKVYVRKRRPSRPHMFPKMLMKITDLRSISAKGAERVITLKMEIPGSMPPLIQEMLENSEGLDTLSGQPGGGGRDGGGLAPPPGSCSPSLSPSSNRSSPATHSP

For `CC(=O)c1ccccc1`, the outcome in experiment [1], in experiment [2], in experiment [3], in [4], in [5] and in [6] was inactive. The compound was called inactive in experiment [7], in experiment [8], in [9], in experiment [10], in [11] and in experiment [12]. The call in experiment [13], in experiment [14], in experiment [15], in experiment [16], in [17] and in [18] was inactive. The outcome in experiment [19] was inactive.
Take `CCN(CC)C(=S)SSC(=S)N(CC)CC`: the AC50 in [1] is 76 µM (active); in [3], 173 µM (active); in [6], 25.8 µM (active); in [8], 142 µM (active); in [10], 18.9 µM (active); in experiment [12], 125 µM (active). In addition, the AC50 was 158 µM (active) in experiment [15], 152 µM (active) in experiment [17], 158 µM (active) in [18] and 153 µM (active) in [19]. The result in experiment [2], in [5], in experiment [7], in experiment [9], in experiment [11] and in [13] was inactive. Also, in [14], the call was inactive.
Take `CC(C)C(=O)Nc1ccc([N+](=O)[O-])c(C(F)(F)F)c1`: the compound was called inactive in experiment [1], in experiment [3], in experiment [4], in [7], in experiment [20] and in [10]. Moreover, the call in experiment [11], in experiment [12], in experiment [13], in [14], in [15] and in [16] was inactive. For the same compound, the call in [17], in experiment [18] and in [19] was inactive. The concentration at half-maximal activity (AC50) in [5] was 135 µM (active); in [6], 23.5 µM (active); in experiment [8], 65.1 µM (active).

What is called AC50 is the midpoint of the concentration-response curve, whichever way the signal moves.
